# According to PubChem BioAssay (NCATS):
# Values joined by “and” are separate entries in the source; they are usually repeats but may differ in a detail not shown here. Identical values can stand only once. Unmarked numbers belong to inactive results. Inconclusive results are not listed. Where a call stands in place of a potency, no number is given. Active and inactive are the calls of the source. Unless noted, the call rests on the fitted dose curve; in most records, active means well fitted curve in the direction sought with a large enough effect; inconclusive means small, poorly fitted or top-dose-only effect, or another doubt; inactive means no such curve, though single readings can be large; an effect the other way counts as inactive or inconclusive.
# Key:
# [1] = MultiTox-Fluor Cytotoxicity Assay - LYMP1-001 - Live Cells (AID 947)
# [2] = MultiTox-Fluor Cytotoxicity Assay - LYMP1-002 - Dead Cells (AID 960); further: nearly all actives have a fitted effect of over 60% in size
# How it was run: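 Human lymphoblastoid cells (LYMP1-002), 2500/well in complete medium, were exposed to compounds for 16 hr at 37 C. Dead-cell protease activity was read as bis-AAF-R110 fluorescence (Ex/Em 485/520), normalized to DMSO and 15 uM tetraoctylammonium bromide; AC50 from Hill fits.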
# [3] = Cell Viability - LYMP2-009 (AID 968); further: series mostly up to about 92 µM; nearly all actives have a fitted effect of over 55% in size
# [4] = Cell Viability - LYMP2-024 (AID 988); further: nearly all actives have a fitted effect of over 60% in size
# How it was run: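 Human lymphoblastoid cells (2500/well) in complete medium were preincubated 5 hr at 37 C, then exposed to compounds for 24 hr at 37 C. Intracellular ATP was read by CellTiter-Glo luminescence; AC50 from Hill-equation fits of concentration-response data.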
# [5] = molecular target: Estrogen receptor (Homo sapiens) (UniProt P03372); experiment: qHTS assay for small molecule antagonists of estrogen receptor alpha signaling (AID 588513; active means well fitted curve in the direction sought with a large enough effect in the signal ratio, with a control signal flat, not every such curve was filed as active; the % refers to the signal ratio)
# Estrogen receptor (Homo sapiens), sequence (P03372 whole entry, looked up): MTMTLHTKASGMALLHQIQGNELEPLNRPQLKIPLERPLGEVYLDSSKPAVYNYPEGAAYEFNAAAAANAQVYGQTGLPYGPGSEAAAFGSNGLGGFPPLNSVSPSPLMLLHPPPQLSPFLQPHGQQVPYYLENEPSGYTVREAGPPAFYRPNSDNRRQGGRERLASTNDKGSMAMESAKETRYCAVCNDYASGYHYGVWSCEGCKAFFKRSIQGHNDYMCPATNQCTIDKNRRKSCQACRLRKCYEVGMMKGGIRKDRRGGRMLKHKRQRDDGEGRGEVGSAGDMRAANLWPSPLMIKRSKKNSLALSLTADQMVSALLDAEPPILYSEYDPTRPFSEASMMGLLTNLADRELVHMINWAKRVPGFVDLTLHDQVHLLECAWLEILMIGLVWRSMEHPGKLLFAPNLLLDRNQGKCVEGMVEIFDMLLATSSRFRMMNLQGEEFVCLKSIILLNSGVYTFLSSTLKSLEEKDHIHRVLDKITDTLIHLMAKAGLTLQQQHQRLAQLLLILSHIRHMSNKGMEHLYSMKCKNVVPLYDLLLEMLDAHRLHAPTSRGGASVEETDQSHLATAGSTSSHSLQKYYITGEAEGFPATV
# How it was run: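 Fluorescence from CCF4 substrate after 2 h at room temperature gave reporter activity; cells had been exposed to compound and 0.5nM 17-beta-estradiol for 18 h at 37 C. Hill-equation fitting yielded IC50 and maximal response.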
# [6] = molecular target: Estrogen receptor (Homo sapiens) (UniProt P03372); experiment: qHTS assay for small molecule agonists of estrogen receptor alpha signaling (AID 588514; calls by dose curve; further: nearly all actives have a fitted effect of over 70% in size; further: potency means the concentration at half of the fitted maximal effect)
# How it was run: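 ER-alpha-UAS-bla GripTite HEK 293 cells in medium with 2% charcoal/dextran-treated FBS were treated with compound titrations at 37 C for 18 hrs; beta-lactamase reporter read by CCF4 fluorescence after 2 hrs at RT.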
# [7] = molecular target: Glucocorticoid receptor (Homo sapiens) (UniProt P04150); experiment: qHTS assay for small molecule antagonists of glucocorticoid receptor signaling (AID 588533; active means well fitted inhibition curve with a large enough effect in the signal ratio, with a control signal flat, not every such curve was filed as active; the % refers to the signal ratio;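 further: cells stimulated with 2 nM dexamethasone as agonist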)
# Glucocorticoid receptor (Homo sapiens), sequence (P04150 whole entry, looked up): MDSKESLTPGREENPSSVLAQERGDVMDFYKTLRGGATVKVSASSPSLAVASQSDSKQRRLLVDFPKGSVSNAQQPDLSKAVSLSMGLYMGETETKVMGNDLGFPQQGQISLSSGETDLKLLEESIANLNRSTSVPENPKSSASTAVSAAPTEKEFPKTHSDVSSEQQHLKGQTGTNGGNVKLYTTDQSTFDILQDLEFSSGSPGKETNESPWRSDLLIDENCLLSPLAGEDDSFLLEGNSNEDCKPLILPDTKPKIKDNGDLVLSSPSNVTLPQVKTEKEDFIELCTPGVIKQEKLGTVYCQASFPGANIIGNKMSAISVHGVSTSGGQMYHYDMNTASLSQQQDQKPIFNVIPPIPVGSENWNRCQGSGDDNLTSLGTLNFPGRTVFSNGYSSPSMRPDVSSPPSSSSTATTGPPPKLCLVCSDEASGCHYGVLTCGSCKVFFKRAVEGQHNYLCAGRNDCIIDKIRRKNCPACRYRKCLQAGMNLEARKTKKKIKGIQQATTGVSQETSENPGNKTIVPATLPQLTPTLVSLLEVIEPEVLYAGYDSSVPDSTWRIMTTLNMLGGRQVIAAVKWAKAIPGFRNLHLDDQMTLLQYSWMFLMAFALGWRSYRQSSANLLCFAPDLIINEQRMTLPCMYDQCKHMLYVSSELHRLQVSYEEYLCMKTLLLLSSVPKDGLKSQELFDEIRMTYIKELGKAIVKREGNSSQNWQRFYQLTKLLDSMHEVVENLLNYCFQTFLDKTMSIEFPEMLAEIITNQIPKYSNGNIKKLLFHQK
# How it was run: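 Antagonist-mode qHTS: compound titrations added to GRE-bla HeLa cells, then dexamethasone 2 nM final; 18 h, 37 C. CCF4 FRET fluorescence normalized to dexamethasone and DMSO; IC50 from Hill fit.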
# [8] = molecular target: Peroxisome proliferator-activated receptor delta (Homo sapiens) (UniProt Q03181); experiment: qHTS assay for small molecule agonists of peroxisome proliferator-activated receptor delta signaling (AID 588534; calls by dose curve)
# How it was run: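 Cell-based beta-lactamase reporter assay run in agonist mode: cells seeded and incubated 5 hrs at 37 C, compounds added and incubated 18 hrs at 37 C. CCF4 dye fluorescence read after 2 hrs at RT; EC50 and efficacy from Hill fits.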
# [9] = molecular target: Peroxisome proliferator-activated receptor gamma (Homo sapiens) (UniProt P37231); experiment: qHTS assay for small molecule agonists of peroxisome proliferator-activated receptor gamma signaling (AID 588536; active means well fitted curve in the direction sought with a large enough effect in the signal ratio, with a control signal flat, not every such curve was filed as active; the % refers to the signal ratio)
# Peroxisome proliferator-activated receptor gamma (Homo sapiens), sequence (P37231 whole entry, looked up): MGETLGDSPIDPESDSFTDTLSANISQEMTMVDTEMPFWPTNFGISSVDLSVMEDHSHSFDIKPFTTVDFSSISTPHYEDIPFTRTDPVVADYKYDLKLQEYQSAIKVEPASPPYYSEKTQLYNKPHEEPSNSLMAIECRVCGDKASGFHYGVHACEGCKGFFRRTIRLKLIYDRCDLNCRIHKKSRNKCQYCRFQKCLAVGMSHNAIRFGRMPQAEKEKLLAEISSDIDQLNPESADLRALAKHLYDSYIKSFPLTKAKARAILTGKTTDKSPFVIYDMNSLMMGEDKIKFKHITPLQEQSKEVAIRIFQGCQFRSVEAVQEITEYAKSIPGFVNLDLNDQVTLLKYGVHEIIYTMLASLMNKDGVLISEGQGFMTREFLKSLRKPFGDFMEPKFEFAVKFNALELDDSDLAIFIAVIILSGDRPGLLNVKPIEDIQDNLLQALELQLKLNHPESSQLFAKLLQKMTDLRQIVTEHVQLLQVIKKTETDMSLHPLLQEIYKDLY
# How it was run: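 Test agents, titrated, stimulated HEK293 UAS-bla cells overnight (16 h, 37 C). Substrate CCF4 was then added for two hours at room temperature before fluorescence reading.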
# [10] = molecular target: Vitamin D3 receptor (Homo sapiens) (UniProt P11473); experiment: qHTS assay for small molecule agonists of vitamin D receptor signaling (AID 588543; calls by dose curve)
# How it was run: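 Reporter cells (HEK293T, VDR-UAS-bla) were seeded in medium with 2% charcoal-stripped serum and incubated 5 h, then compounds in concentration series were added for 16 h at 37 °C. Stimulation was scaled between DMSO basal and 50 nM 1α,25-dihydroxyvitamin D3.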
# [11] = molecular target: Thyroid hormone receptor beta (Homo sapiens) (UniProt P10828); experiment: qHTS assay for small molecule agonists of thyroid hormone receptor beta signaling (AID 588545; calls by dose curve)
# Thyroid hormone receptor beta (Homo sapiens), sequence (P10828 whole entry, looked up): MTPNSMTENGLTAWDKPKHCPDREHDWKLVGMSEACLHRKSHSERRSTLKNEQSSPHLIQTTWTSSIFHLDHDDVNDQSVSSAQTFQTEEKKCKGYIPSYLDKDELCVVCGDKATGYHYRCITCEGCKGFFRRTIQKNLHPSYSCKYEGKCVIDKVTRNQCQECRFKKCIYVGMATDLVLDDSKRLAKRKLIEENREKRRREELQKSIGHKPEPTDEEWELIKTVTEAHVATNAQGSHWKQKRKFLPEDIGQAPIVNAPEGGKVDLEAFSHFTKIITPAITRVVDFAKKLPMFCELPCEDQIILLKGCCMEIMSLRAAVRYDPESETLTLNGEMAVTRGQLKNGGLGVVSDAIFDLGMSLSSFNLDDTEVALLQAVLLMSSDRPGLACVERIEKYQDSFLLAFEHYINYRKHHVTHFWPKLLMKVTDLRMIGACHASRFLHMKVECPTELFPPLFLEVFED
# How it was run: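 TR-UAS-bla GripTite HEK 293 cells (2500/well, medium with 2% charcoal/dextran FBS) were treated in agonist mode for 18 h at 37 C, titrated. Beta-lactamase was read by CCF4 ratio after 2 h; normalized to 10 nM T3 (100%) and DMSO, Hill-fitted for EC50 and efficacy.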
# [12] = molecular target: Thyroid hormone receptor beta (Homo sapiens) (UniProt P10828); experiment: qHTS assay for small molecule antagonists of thyroid hormone receptor beta signaling (AID 588547; active means well fitted inhibition curve with a large enough effect in the signal ratio, with a control signal flat, not every such curve was filed as active; the % refers to the signal ratio;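 further: cells stimulated with 0.4 nM T3 agonist during compound exposure; series mostly up to about 77 µM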); conditions: TR-UAS-bla HEK293, beta-lactamase ratio, antagonist mode, 18 h
# How it was run: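 TR-UAS-bla GripTite HEK293 cells in 2% charcoal/dextran FBS medium; compounds 0.59 nM to 92 uM with T3 at 0.4nM final, 18 h at 37 C. Beta-lactamase read by CCF4 fluorescence (460/530 nm); Hill fits gave IC50 and efficacy.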
# [13] = molecular target: Voltage-gated inwardly rectifying potassium channel KCNH2 (Homo sapiens) (UniProt Q12809); experiment: qHTS Assay for Small Molecule Inhibitors of the Human hERG Channel Activity (AID 588834);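 further: top concentration of the series differs between compounds; lower thallium flux fluorescence means stronger hERG block; nearly all actives have a fitted effect of over 50% in size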
# Voltage-gated inwardly rectifying potassium channel KCNH2 (Homo sapiens), sequence (Q12809 whole entry, looked up): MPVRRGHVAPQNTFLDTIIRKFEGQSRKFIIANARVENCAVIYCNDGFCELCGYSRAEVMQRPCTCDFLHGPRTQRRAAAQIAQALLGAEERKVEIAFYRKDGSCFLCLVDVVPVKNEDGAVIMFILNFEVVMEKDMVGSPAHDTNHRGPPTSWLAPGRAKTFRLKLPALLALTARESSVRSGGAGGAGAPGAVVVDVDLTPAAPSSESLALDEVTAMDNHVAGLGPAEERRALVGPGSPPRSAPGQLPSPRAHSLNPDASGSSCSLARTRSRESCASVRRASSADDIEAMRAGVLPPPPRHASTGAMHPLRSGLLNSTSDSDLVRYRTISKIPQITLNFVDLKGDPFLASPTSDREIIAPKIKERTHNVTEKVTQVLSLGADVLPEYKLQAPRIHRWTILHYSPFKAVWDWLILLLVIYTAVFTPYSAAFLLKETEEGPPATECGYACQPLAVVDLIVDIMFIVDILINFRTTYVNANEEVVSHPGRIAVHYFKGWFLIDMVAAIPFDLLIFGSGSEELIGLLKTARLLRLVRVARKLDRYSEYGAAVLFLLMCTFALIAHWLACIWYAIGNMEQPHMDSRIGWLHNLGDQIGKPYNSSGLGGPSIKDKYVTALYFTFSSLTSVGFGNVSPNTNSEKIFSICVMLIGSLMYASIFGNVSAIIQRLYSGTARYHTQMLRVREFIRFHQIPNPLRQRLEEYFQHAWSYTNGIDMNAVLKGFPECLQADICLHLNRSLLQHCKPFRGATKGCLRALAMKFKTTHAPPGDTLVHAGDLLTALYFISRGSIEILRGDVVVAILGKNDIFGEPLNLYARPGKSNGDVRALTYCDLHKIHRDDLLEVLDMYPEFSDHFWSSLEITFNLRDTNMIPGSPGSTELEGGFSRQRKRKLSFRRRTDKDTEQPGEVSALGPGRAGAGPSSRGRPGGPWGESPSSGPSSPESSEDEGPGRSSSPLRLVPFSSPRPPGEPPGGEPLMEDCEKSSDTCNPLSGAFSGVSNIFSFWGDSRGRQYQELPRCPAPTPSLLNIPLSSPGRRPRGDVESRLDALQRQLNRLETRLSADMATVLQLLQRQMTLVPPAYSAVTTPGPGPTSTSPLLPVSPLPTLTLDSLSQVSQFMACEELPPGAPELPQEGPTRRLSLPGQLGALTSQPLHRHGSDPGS
# How it was run: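 hERG-BacMam U2OS, 2000 cells/well; 0.7X FluxOR loading 1 hr RT dark; cpd ~10 min 37 °C; stim buffer; FDSS fluorescence 2 min @ 1 s; AC50 Hill fit.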
# [14] = molecular target: Nuclear receptor ROR-gamma (Homo sapiens) (UniProt P51449); experiment: qHTS assay for small molecule antagonists of the retinoid-related orphan receptor gamma (ROR-gamma) signaling pathway (AID 651802); further: series mostly up to about 92 µM; nearly all actives have a fitted effect of over 60% in size
# Nuclear receptor ROR-gamma (Homo sapiens), sequence (P51449 whole entry, looked up): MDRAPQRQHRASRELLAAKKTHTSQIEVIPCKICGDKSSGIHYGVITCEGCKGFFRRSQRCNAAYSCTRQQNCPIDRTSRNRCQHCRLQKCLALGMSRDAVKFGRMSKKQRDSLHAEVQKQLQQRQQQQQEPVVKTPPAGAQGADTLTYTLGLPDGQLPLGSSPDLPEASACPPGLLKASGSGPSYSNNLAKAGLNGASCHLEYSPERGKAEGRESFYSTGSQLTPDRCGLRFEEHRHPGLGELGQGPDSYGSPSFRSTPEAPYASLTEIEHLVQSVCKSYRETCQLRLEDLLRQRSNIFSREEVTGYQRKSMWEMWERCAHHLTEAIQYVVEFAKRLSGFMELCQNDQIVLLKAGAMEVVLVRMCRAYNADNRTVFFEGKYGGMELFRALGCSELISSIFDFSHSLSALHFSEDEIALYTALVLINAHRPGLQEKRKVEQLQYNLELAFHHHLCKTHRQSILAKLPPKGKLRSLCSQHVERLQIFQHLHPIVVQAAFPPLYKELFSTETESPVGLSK
# How it was run: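 CHO cells carrying TET-inducible ROR-gamma and an ROR response element–luciferase reporter were exposed to compound, then induced with doxycycline. After 16hr at 37C, luminescence was read; lower signal indicates antagonism.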
# [15] = molecular target: Nuclear receptor subfamily 1 group I member 2 (Rattus norvegicus) (UniProt Q9R1A7); experiment: qHTS assay for small molecule activators of the rat pregnane X receptor (rPXR) signaling pathway (AID 651751; call rule not given here); conditions: rPXR reporter cells, luciferase (One-Glo), 24 h
# Nuclear receptor subfamily 1 group I member 2 (Rattus norvegicus), sequence (Q9R1A7 whole entry, looked up): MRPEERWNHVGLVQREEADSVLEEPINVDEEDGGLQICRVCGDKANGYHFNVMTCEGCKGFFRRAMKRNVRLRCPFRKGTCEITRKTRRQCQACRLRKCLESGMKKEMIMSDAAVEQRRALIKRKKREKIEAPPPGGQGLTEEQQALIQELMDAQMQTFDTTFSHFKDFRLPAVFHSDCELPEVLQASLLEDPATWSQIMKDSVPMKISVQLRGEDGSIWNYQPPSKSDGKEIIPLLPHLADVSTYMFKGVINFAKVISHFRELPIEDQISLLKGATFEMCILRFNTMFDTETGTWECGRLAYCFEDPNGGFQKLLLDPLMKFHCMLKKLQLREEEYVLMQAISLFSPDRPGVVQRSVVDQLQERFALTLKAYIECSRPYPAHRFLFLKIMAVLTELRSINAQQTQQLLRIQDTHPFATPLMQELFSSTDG
# [16] = qHTS assay for small molecule activators of the human pregnane X receptor (PXR) signaling pathway (AID 720659; call rule not given here)
# [17] = molecular target: Bile acid receptor (Homo sapiens) (UniProt Q96RI1); experiment: qHTS assay for small molecule agonists of farnesoid X receptor signaling (AID 588527; calls by dose curve; further: series mostly up to about 77 µM); conditions: HEK293T FXR-UAS-bla, beta-lactamase ratio, 16 h; hits give high values
# Bile acid receptor (Homo sapiens), sequence (Q96RI1 whole entry, looked up): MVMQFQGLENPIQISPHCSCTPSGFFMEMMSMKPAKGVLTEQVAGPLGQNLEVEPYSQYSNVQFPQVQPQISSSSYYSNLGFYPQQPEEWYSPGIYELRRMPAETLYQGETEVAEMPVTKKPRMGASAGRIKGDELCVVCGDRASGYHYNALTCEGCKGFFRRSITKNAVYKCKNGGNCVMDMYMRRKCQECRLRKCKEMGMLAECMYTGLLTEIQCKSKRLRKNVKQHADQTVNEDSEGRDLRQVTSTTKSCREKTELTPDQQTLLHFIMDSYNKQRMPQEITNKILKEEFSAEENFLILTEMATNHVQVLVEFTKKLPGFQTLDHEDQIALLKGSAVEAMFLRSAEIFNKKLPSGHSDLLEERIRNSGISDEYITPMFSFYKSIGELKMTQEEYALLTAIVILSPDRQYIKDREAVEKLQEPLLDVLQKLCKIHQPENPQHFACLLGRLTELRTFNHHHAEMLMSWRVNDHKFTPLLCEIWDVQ
# How it was run: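 Read-out: beta-lactamase reporter fluorescence with CCF4 substrate in GeneBLAzer FXR-UAS-bla HEK293T cells, after 16 h compound exposure at 37 C. Response scaled between DMSO basal (0%) and chenodeoxycholic acid at 100 uM (100%).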
# [18] = qHTS assay for small molecule agonists of the antioxidant response element (ARE) signaling pathway (AID 651741; active means well fitted activation curve with a large enough effect in the signal ratio; the % refers to the signal ratio)
# How it was run: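 HepG2 ARE-bla cells plated at 2,000 cells/well and incubated 5 h at 37 C/5% CO2 received 23 nL compound in DMSO. After 16 h at 37 C, LiveBLAzer B/G FRET substrate was applied for 2 h at room temperature and fluorescence read.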
# [19] = qHTS assay for small molecule activators of the p53 signaling pathway (AID 651743; active means well fitted activation curve with a large enough effect in the signal ratio, not every such curve was filed as active; the % refers to the signal ratio; further: series mostly up to about 92 µM); conditions: HCT-116 p53RE-bla, beta-lactamase FRET ratio, 16 h; activation: hits give high values
# How it was run: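 HCT-116 p53RE-bla, 4,000 cells/well; 5 h settle; cpd/DMSO 16 h, 37 C; LiveBLAzer B/G 2 h RT; fluorescence intensity.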
# [20] = qHTS assay for environmental chemicals that activate the Aryl hydrocarbon Receptor (AhR) signaling pathway (AID 651777); conditions: 1A2-DRE human hepatoma cells, luciferase, 24 h; activation: hits give high values; further: nearly all actives have a fitted effect of over 15% in size
# How it was run: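 Human hepatoma 1A2-DRE cells, stably carrying a dioxin response element and CYP1A2 promoter driving luciferase, were exposed to compounds for 24 hr at 37 C and 5% CO2. Luciferase signal was then read after 30 min One-Glo at room temperature.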
Structure (SMILES),Potency [1],Potency [2],Potency [3],Potency [4],Potency [5],Potency [6],Potency [7],outcome [8],outcome [9],outcome [10],outcome [11],activity change % (negative = inhibition) [12],Potency [13],Potency [14],max response [15],outcome [16],activation [17],Potency [18],activation [19],activation [20]
C=CCOC(=O)c1ccccc1N,inactive,inactive,inactive,inactive,inactive,inactive,inactive,inactive,inactive,inactive,inactive,-21.1%,inactive,inactive,4.98%,inactive,,,,
c1ccc2c(c1)CCCC2,inactive,inactive,inactive,inactive,inactive,inactive,inactive,,inactive,inactive,inactive,3.81%,inactive,inactive,-0.477%,inactive,-2.64%,inactive,2.11%,2.13%
Nc1c(Cl)c(Cl)nc(C(=O)O)c1Cl,inactive,inactive,inactive,inactive,inactive,,inactive,inactive,inactive,,inactive,-17.9% and -15% and -2.55%,inactive,inactive,-1% and -3.34% and -1.89%,inactive,,inactive,-3.11% and -9.55% and -6.83%,6.67% and 13.8% and 2.52%
Nc1ccccc1Cl,inactive,inactive,inactive,inactive,inactive,inactive,inactive,inactive,inactive,inactive,inactive,-4.52%,inactive,inactive,9.37%,inactive,-1.66%,inactive,-1.73%,0.951%
CC(C)(c1ccccc1)c1ccc(O)cc1,inactive,inactive,inactive,inactive,inactive,1.78 µM (active) and 3.16 µM (active),inactive,inactive,inactive,inactive,inactive,-5.71% and 17.9%,,inactive,0.482% and 0.567%,,1.02% and 4.37%,,-4.52% and -0.799%,0.0169% and 0.603%
Cc1ccc2ccccc2c1,inactive,inactive,inactive,inactive,inactive,inactive,,inactive,inactive,inactive,inactive,0.181%,inactive,inactive,6.07%,inactive,-0.561%,inactive,-0.481%,1.58%
C=CCOC(C)=O,inactive,inactive,inactive,inactive,inactive,inactive,inactive,,inactive,inactive,,14.6%,inactive,inactive,-1.67%,inactive,-1.61%,inactive,-2.44%,-0.904%
ClC(Cl)(Cl)c1ccccc1,inactive,inactive,inactive,inactive,inactive,inactive,inactive,inactive,,inactive,inactive,-2.31% and -2.68%,inactive,inactive,1.62% and -4.94%,inactive,-1.47% and 0.945%,inactive,-3.47% and -2.04%,-0.334% and -0.126%
C=CC(=O)OCC,inactive,inactive,inactive,inactive,inactive,inactive,inactive,inactive,inactive,,inactive,-5%,inactive,inactive,-4.65%,inactive,-1.2%,inactive,,-0.74%
Oc1ccc(Cl)cc1Cl,,,inactive,inactive,inactive,inactive,inactive,inactive,inactive,inactive,inactive,16.9% and -6.49%,inactive,inactive,0.337% and 1.54%,inactive,-2.46% and -2.63%,inactive,1.07% and -2.53%,0.13% and 0.875%
CCSC(=O)Cl,inactive,inactive,inactive,inactive,inactive,inactive,inactive,inactive,inactive,inactive,inactive,-1.08%,inactive,inactive,4.31%,inactive,-1.31%,inactive,-1.99%,0.624%
